Measurements reported in PubChem BioAssay AID623908 (Johns Hopkins Ion Channel Center, 2012).
Among all 2,500 compounds or so, about 1,500 (60%) were called active.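 The calls were made as follows: active = duplicate-averaged ratio beyond 3 SD from buffer wells, up or down, though filed actives are nearly all decreases; inactive = the rest.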 So high a share suggests a set chosen from earlier hits. Not all results are given here.

Experiment: dye ratio change in CHT-lacking host cells – cell-based, parental HEK293, membrane potential dye, counter-screen for CHT activator project (AID 623908)
Conditions: parental HEK293, membrane potential dye fluorescence (FDSS); at 10 µM; measured after EC20 choline addition

| SMILES | ratio readout change |
| --- | --- |
| CN(C)/C=C/C(=O)c1cnc2sccn2c1=O | -39.9 (active) |
| O=C(NCCC1=CCCCC1)C1CCN(Cc2cnn(-c3ccccc3)c2-n2cccc2)CC1 | inactive |
| CCN1C(=NCCc2cccnc2)N[C@@H](c2ccccc2)[C@H](C(=O)OC)[C@H]1C | inactive |
| CCOC(=O)c1cn(CC)c2cc(F)c(F)cc2c1=O | -63.5 (active) |
| CCn1c(/C=C/Nc2ccccc2)[n+](CC)c2ccc(C(=O)OCC(F)(F)F)cc21 | -82.7 (active) |
| Nc1scc[n+]1Cc1cccc2cccnc12 | -43.3 (active) |
| COC(=O)c1sc(C(F)(F)F)c(-c2ccccc2)c1S(=O)(=O)N(C)C | inactive |
| Cc1cc(=O)oc2cc(OCCC[n+]3ccccc3)ccc12 | -59.3 (active) |
| Clc1ccc(C[n+]2cc(-c3ccc(Cl)cc3)n3c2CCC3)cc1 | -46 (active) |
| CCCCN(CCCC)CC(O)Cn1c2ccccc2c(=O)c2ccccc21 (configuration not stated) | -21.9 (active) |
| Cc1c(CCOC(=O)CC23CC4CC(CC(C)(C4)C2)C3)sc[n+]1Cc1ccc([N+](=O)[O-])cc1 | -47 (active) |
| N#Cc1ccc(/C=C2\CCn3c2nc2cc(C(=O)O)ccc2c3=O)cc1 | -55.3 (active) |
| Cc1nc2ccccc2c(=O)n1CCCn1ccnc1 | inactive |
| Cc1ccc2c(c1)N(CC(=O)N(Cc1ccccn1)Cc1ccco1)C(=O)C(C(C)C)O2 (configuration not stated) | inactive |
| CN(C)c1cc(N)c2ccccc2n1 (tested in a mixture with another compound) | -62.3 (active) |
| CN(C)c1cc[n+](Cc2ccccc2)cc1 | -40.2 (active) |
| Cn1c(=O)n(Cc2ccco2)c(=N)c2c3c(sc21)CCCC3 | -31.5 (active) |
| O=C(Nc1ccccc1N1CCN(c2ccccc2)CC1)c1cccc(F)c1 | inactive |
| CCCCn1c(N)c(N(CCC(C)C)C(=O)c2ccc(COc3ccccc3)o2)c(=O)[nH]c1=O | inactive |
| Cc1c(C)c2c(OCC(=O)N[C@@H](C(=O)O)c3ccccc3)cc3c(c2oc1=O)CCC(C)(C)O3 | inactive |
| Cn1c(=O)[nH]c(=O)c2c1nc(N1CCN(CCO)CC1)n2CCSc1nc2ccccc2s1 | -48.2 (active) |

| SMILES | ratio readout change |
| --- | --- |
| COc1ccc(C(O)(C2CCCCC2)C(CN2CCCC2)c2ccccc2)cc1 (configuration not stated) | inactive |
| Cn1c(=O)n(C)c2cc(C(=O)Nc3ccc4c(c3)OCO4)ccc21 | -33.9 (active) |
| COc1ccc(Cn2c(-c3ccc(Cl)cc3)c[n+]3ccccc23)cc1 | -66.1 (active) |
| CCCCCCCCCCOC(=O)Cn1c(COc2ccc(C)cc2)[n+](C)c2ccccc21 | -48.3 (active) |
| COc1ccc2c(c1)cc1n2CCN=C1NN | -53.2 (active) |
| COc1ccc2nc(/N=C(\N)NC(=O)Nc3ccccc3)nc(C)c2c1 | -41.4 (active) |
| COc1ccc(CC2c3cc(OC)c(OC)cc3CC[N+]2(C)CCC(=O)OCCCCCOC(=O)CC[N+]2(C)CCc3cc(OC)c(OC)cc3C2Cc2ccc(OC)c(OC)c2)cc1OC (configuration not stated) | -31.4 (active) |
| Cc1nc(N=C(N)N)nc2c(C)cccc12 | -65.7 (active) |
| CCN1CCN(c2ccc([N+](=O)[O-])cc2C(=O)c2ccc(Cl)cc2)CC1 | inactive |
| N#C/C(=C\c1ccc(-c2cccc([N+](=O)[O-])c2)o1)C(=O)NCCN1CCOCC1 | -21.1 (active) |
| COc1ccccc1NC(=O)CSc1nnc(-c2ccoc2C)n1CCc1ccccc1 | inactive |
| CC(=O)N1CC[n+]2c(-c3ccc([N+](=O)[O-])cc3)csc21 | -25.4 (active) |
| O=C(c1ccccc1F)N(Cc1ccccc1)Cc1ccccc1 | inactive |
| CCN1CCCC1CNC(=O)c1cc2c(=O)n(C)c3ccccc3c2n1C (configuration not stated) | -28 (active) |
| CCOc1ccc(C2c3[nH]c4ccccc4c3CCN2Cc2cccn2-c2ncccn2)cc1 (configuration not stated) | inactive |
| COc1cc2nc(N3CCN(C(=O)[C@@H]4CCCO4)CC3)nc(N)c2cc1OC | -39.5 (active) |
| Cc1ccc(-n2c(C)cc(/C=N\NC(=O)CC(=O)NC(C)C)c2C)cc1 | inactive |
| CC(=O)c1ccccc1OCc1ccc(C(=O)c2ccccc2)cc1 | inactive |
| Cc1ccc(C(=O)c2ccc(N3CCN(C)CC3)c([N+](=O)[O-])c2)cc1 | inactive |
| COc1ccccc1NC(=O)C1=C(C)Nc2nc3ccccc3n2C1c1cccs1 (configuration not stated) | inactive |
| Cc1nc2c(-c3ccccc3)c(C)[nH]n2c(=O)c1Cl | inactive |

| SMILES | ratio readout change |
| --- | --- |
| COc1cc2c(cc1OC)C(Nc1ccc(S(N)(=O)=O)cc1)=NC(C)(C)C2 | -78.3 (active) |
| O=Cc1ccc(OCc2cn3ccccc3n2)cc1 | -38.8 (active) |
| C[C@]1(C(=O)NCCc2c[nH]c3ccccc23)C=C[C@@H](Cc2ccccc2)N1C(=O)c1ccccc1 | inactive |
| Cc1ccc(C(=O)C[n+]2cc(-c3ccccc3)n3c2CCCCC3)cc1 | inactive |
| Cc1cccn2c(=O)c3cc(C#N)c(=O)n(CCCN4CCOCC4)c3nc12 | -48.2 (active) |
| C=CCNc1nnc(C)c2ccccc12 | -50.7 (active) |
| CCN1/C(=C/c2ccc3ccc(C)cc3[n+]2CC)Sc2ccccc21 | inactive |
| O=[N+]([O-])c1ccc(N2CCNCC2)cc1NCc1cccnc1 | -59.8 (active) |
| CC1=CC(C)(C)N(C(=O)CSc2nnc(-c3ccccc3)o2)c2ccc(C)cc21 | inactive |
| CC(Sc1nc2ccccc2c(=O)n1Cc1ccco1)C(=O)c1ccccc1 (configuration not stated) | inactive |
| CN1CCN(c2nc(Nc3ccc(O)cc3)nc3ccccc23)CC1 | -71.3 (active) |
| Cc1cc(NC(=O)c2cnn3cccnc23)n(-c2ccccc2)n1 | -40.8 (active) |
| CC(C)(C)Nc1nc(-c2ccccn2)nc2ccccc12 | -76.9 (active) |
| N=c1c2c3c(sc2ncn1N)CCCCC3 | -39.8 (active) |
| CN(C)c1ccnc(Nc2ccc(F)cc2)c1C#N | -45.1 (active) |
| COc1ccc(Nc2nnc(C)c3ccccc23)cc1 | -50.6 (active) |
| Cn1c(=NC(=O)c2cnccn2)sc2ccccc21 | -49.1 (active) |
| Cc1ccccc1C(=O)NCC(c1ccco1)N1CCc2ccccc21 (configuration not stated) | inactive |
| CC(Nc1nc(N2CCN(CCO)CC2)nc2ccccc12)c1ccccc1 (configuration not stated) | -58.8 (active) |
| O=C(c1ccc(F)c(S(=O)(=O)N2CCOCC2)c1)N(CCc1ccccc1)Cc1ccccc1 | inactive |
